Experimental findings from ChEMBL document CHEMBL4513216, “Probing the Open Global Health Chemical Diversity Library for Multistage-Active Starting Points for Next-Generation Antimalarials” (ACS Infect Dis, 2020) are described below.

The campaign covered roughly 69,000 compounds. About 8,600 (12%) showed an effect of 50% or more. The full list was thinned out, with strong results kept by preference.

In this experiment the test system is Plasmodium berghei. Kind of experiment: Screen against P. berghei liver stage (PbLuc), transformed with Luciferase, at 10uM. Conditions: tested at 10 uM. The experiment is classed as functional, HepG2.
For the molecule `CCC(=O)N1CCc2nc(N3CCOCC3)nc(N(C)C)c2CC1`, the INHIBITION amounted to 45.2%.

For `COc1ccc(-c2ccncc2)cc1CNC1CCCC1`, the INHIBITION is given as 51.7%.

As to `CNC(=O)c1ccc(NC(=O)NC(C)CCc2cccn2C)c(C)c1` (centres undefined), the INHIBITION is 23.7%.

As to `COCCNc1ccccc1CNC(=O)C1CCCOC1` (centres undefined), the INHIBITION amounted to 35.1%.

Consider `CN(C)c1cc(CNC(=O)c2ccccc2S(C)(=O)=O)ccn1`, for which the INHIBITION is -19.4%.

`CCCc1nnsc1C(=O)N1CCCC1(C)C(=O)N1CCOCC1` (centres undefined): the INHIBITION is listed as -53.1%.

In the case of `Cn1cc(S(=O)(=O)NC(=O)C2(c3cccc(Cl)c3)CC2)cn1`, the INHIBITION was -6.94%.

With `c1ccc2oc(N3CCn4c(nnc4C4CC4)C3)nc2c1`, the INHIBITION stood at 68.4%.

In the case of `Cc1ccc(OCC(O)COC2CCOCC2)c(Br)c1` (centres undefined), the INHIBITION was -98.4%.

`COC(=O)c1cccc(C(=O)N2CCN(c3cc(C)ccc3C)CC2)n1`: the INHIBITION was -19.4%.

For `Cc1cc(C)c(CNC(=O)NCc2ccc3c(c2)CCC3)c(=O)[nH]1`, the INHIBITION is 30.2%.

With `CN1C(=O)CC(c2cnn(C)c2)C12CCN(CC1CCOCC1)CC2` (centres undefined), the INHIBITION is -9.74%.

Regarding `CO[C@H]1C[C@@H](O)C12CCN(CCOc1ccc(Cl)cc1)CC2`, the INHIBITION stood at 44.6%.

`COCCOCC(=O)Nc1ccc(C)cc1Cl`: the INHIBITION came to -71.6%.

As to `O=C(c1nc(COc2ccc3c(c2)OCO3)no1)N1CCCC1`, the INHIBITION turned out to be 13.4%.

Take `CCS(=O)(=O)N1C[C@H]2CN(CC3CC3)C(=O)[C@H]2C1`: the INHIBITION turned out to be -12.2%.

Regarding `Cc1c(Br)cnn1C(C)C(=O)Nc1nncs1` (centres undefined), the INHIBITION is 39.9%.

Regarding `Cc1ccc(C(=O)N2C[C@@H]3CCCO[C@@H]3[C@H](N3CCCC3)C2)cn1`, the INHIBITION is reported as 30.5%.

As for `Cc1nc2n(n1)CC(Nc1nc(C(F)(F)F)nc3ccccc13)CC2` (centres undefined), the INHIBITION stood at -59.3%.

On to `COc1ccc(Cl)cc1S(=O)(=O)N(C)CC(=O)Nc1cccnc1`, for which the INHIBITION came to 33.4%.

`Fc1ccc2c(c1)C1(CCNCC1)CC2OCC1CC1` (centres undefined): the INHIBITION was found to be -5.63%.

Consider `CS(=O)(=O)N1CC2(CCCN(C3COC3)C2)Cc2ccccc21` (centres undefined), for which the INHIBITION is recorded as 28.4%.

As to `CCC(C(=O)NC1CCCC1)n1ccc2ncccc2c1=O` (centres undefined), the INHIBITION is recorded as -13.2%.

Regarding `O=S(=O)(c1cncc(F)c1)N1CCC2(CCOC2)C1` (centres undefined), the INHIBITION is -15.4%.

For `O=C(CCC(F)(F)F)N1CCN(Cc2ccncc2)[C@@H]2CS(=O)(=O)C[C@@H]21`, the INHIBITION is 42.1%.

In the case of `O=C(NC1CC1)c1nnn(-c2cccc(C(F)(F)F)c2)c1C1CC1`, the INHIBITION was determined as 18.6%.

Take `O=C(C1CCC1)N1C[C@@H]2CCN(c3cccnc3)C[C@@H]2C1`: the INHIBITION is reported as 5.96%.

`Cc1cc(C)c2nc(CNCCNS(C)(=O)=O)cc(O)c2c1`: the INHIBITION is on record as 43.9%.

Turning to `Cn1cc(CN2CCc3onc(C(=O)N4CCCC4)c3C2)cn1`, the INHIBITION was 33.5%.

As for `COCC(=O)NCC[C@H]1CC(C)(C)Oc2ccc(OC)cc21`, the INHIBITION was 1.11%.

For the molecule `COCC1CN(C(=O)c2cccn2C)Cc2c1cnn2CC1CC1` (centres undefined), the INHIBITION was 31.7%.

On to `CN(Cc1cccnc1)C1CC2(CCN(Cc3ccccn3)CC2)C1`, for which the INHIBITION came to 50.9%.

Consider `O=C(Cc1n[nH]c2ccccc12)N1CCCC1Cn1cccn1` (centres undefined), for which the INHIBITION was determined as 24%.

Regarding `c1cnc(-c2nc(CN3CCOC(Cn4cncn4)C3)cs2)nc1` (centres undefined), the INHIBITION is 88.1%.

`CCC(C)Sc1ncc(-c2c(C#N)c(N)nc3c2COCC3)cn1` (centres undefined): the INHIBITION is on record as 29.9%.

Regarding `O=C(CSc1nncs1)N1CCN(Cc2ccc(Cl)cc2)CC1`, the INHIBITION is reported as 87.2%.

With `CN1CCC(c2cnc(NCc3nccn3C)cn2)CC1`, the INHIBITION is reported as 33.2%.

With `c1cc(-c2cnccn2)cc(-c2ccn(CCN3CCCC3)n2)c1`, the INHIBITION is recorded as 55.1%.

`CC(C)NC(=O)N1CCN(C(=O)C(C)C)CC2(CC(=O)N(C)C2)C1` (centres undefined): the INHIBITION is reported as 22.2%.

`CCOCC(=O)N1CCC(C)(c2nccs2)CC1`: the INHIBITION is 38.05%.

As to `O=C(Cc1ccccc1)N1CCC2(CCN2Cc2ccc(F)cc2)C1` (centres undefined), the INHIBITION amounted to 1.34%.

As for `CN(C)C[C@@H]1CN(C(=O)CCC2CCCC2)C[C@@H]1CO`, the INHIBITION is on record as 28.2%.

Regarding `Cc1cccc(COc2ccc(C(C)N)cc2)c1` (centres undefined), the INHIBITION came to 83%.

Take `CSC1=Nc2c(cnn2-c2ccccc2)C2=NCCCN12`: the INHIBITION is 73.9%.

As for `CC(=O)N1CCC(c2cccc(-c3cccc(C(=O)O)c3)n2)CC1`, the INHIBITION was found to be 25.8%.

In the case of `CCOC(=O)c1ccc(NC(=O)c2c(O)nc3c(c2O)CCCC3)cc1`, the INHIBITION is given as 27.5%.

With `COc1ccc2c(c1)nc1n2[C@@H](CNCc2ccccc2)COC1`, the INHIBITION was 43.1%.

`CCc1nc2n(n1)CC(NCC(=O)Nc1cc(C(C)(C)C)no1)CC2` (centres undefined): the INHIBITION stood at -13.5%.

Consider `CC(C)(C)c1nc(CN(CCO)Cc2cc(Br)ccc2F)no1`, for which the INHIBITION worked out at -38.2%.

On to `CSc1ccc(C(=O)N2CC(=O)N(CC(C)(C)C)CC(O)C2)cc1` (centres undefined), for which the INHIBITION is 37.4%.

Consider `COc1cc2cc(C)c(SCCN3CCCC3)nc2cc1OC`, for which the INHIBITION is listed as 33.2%.

Regarding `c1ccc2sc(CN3CCOC(Cn4cccn4)C3)nc2c1` (centres undefined), the INHIBITION is reported as 72.4%.

For the molecule `Cc1ccc(-c2nc(CN3CCn4c(nnc4C4CC4)C3)no2)cc1`, the INHIBITION is recorded as 24.7%.

Take `Cc1cc(CN(CCCO)c2ccccc2)on1`: the INHIBITION came out at 56.5%.

Regarding `Cc1cc(NC(=O)N2CCC[C@@H]2CO)nn1-c1ccccc1Cl`, the INHIBITION was 30.8%.

Consider `O=C(Cc1ccc(F)cc1)NCCNc1cc(N2CCCC2)ncn1`, for which the INHIBITION was 31.7%.

For the molecule `O=S(=O)(C1CC1)N1CCC2(CCCN(c3ncccn3)C2)C1` (centres undefined), the INHIBITION is 19.6%.

`O=C(NCCN1CCOCC1)c1ccc(-n2ccc3ccccc32)s1`: the INHIBITION worked out at 63.2%.

`CCS(=O)(=O)c1ccc2c(c1)OCCCO2`: the INHIBITION amounted to 55.9%.

For `O=C(CC1CC1)N1CCCC2(CCC(=O)N2CC2CC2)CC1` (centres undefined), the INHIBITION is 6.27%.

Consider `CC(=O)Nc1nc(CN2CCn3c(nnc3C(C)C)C2)cs1`, for which the INHIBITION is -24.3%.

Turning to `O=C(c1ccc(Sc2ccccn2)cc1)N1CCCSCC1`, the INHIBITION is recorded as -1.3%.

As for `Oc1nc(N2CCOCC2)nc2nccc(-c3ccccn3)c12`, the INHIBITION was -21.3%.

With `COc1cc(CN(C)Cc2cccnc2)c(SC)cc1OC`, the INHIBITION turned out to be 54.7%.

As for `N#CCCN(CC1CCCO1)C(=O)c1ccc(C#N)cc1` (centres undefined), the INHIBITION is -5.31%.

For `Cn1c(CCN2CCN(CCc3ccccc3)CC2)nc2ccccc21`, the INHIBITION turned out to be 49.9%.

For the molecule `COc1cccc(C(=O)N2C[C@@H](c3ccccc3)[C@@H]3NCCCC[C@@H]32)c1`, the INHIBITION came out at 5.11%.

With `CCCOCC1CCN(C(=O)c2cnc(-c3csc(C)n3)nc2O)C1` (centres undefined), the INHIBITION is reported as -33.9%.

Turning to `O=C(CN1CCC(c2ccccc2)C1)NC(=O)NCC(F)(F)F` (centres undefined), the INHIBITION stood at 36.65%.
